According to ChEMBL document CHEMBL3433997, “St. Jude Leishmania screening dataset” (2016):

Each compound was assayed against Solute carrier family 2, facilitated glucose transporter member 1 (Homo sapiens) (UniProt P11166) (assay: ST_JUDE_LEISH: Cytotoxicity at 2uM final concentration against transgenic Leishmania Mexicana promastigotes LmGLUT1 that are glucose transport deficient and complemented with the human glucose transporter GLUT1. Activity is measured by DNA content using SYBR green in vitro).
Type: functional

Sequence of Solute carrier family 2, facilitated glucose transporter member 1 (Homo sapiens) (P11166 whole entry): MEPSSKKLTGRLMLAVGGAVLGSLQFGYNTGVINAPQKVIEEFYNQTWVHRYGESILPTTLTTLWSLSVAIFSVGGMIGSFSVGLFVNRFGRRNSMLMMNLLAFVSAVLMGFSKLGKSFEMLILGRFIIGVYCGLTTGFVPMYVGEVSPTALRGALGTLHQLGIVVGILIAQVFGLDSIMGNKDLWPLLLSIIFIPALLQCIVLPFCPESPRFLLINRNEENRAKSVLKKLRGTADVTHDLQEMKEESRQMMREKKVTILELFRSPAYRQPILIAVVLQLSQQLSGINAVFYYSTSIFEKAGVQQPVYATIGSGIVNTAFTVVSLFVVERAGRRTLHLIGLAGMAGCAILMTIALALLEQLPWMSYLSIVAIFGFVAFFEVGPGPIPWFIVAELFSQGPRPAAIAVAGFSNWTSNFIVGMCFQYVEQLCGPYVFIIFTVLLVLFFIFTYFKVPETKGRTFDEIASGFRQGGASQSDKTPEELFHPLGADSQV

Row | Structure (SMILES) | inhibition [%]
1 | CC(Cc1ccc(C(=O)Nc2ccc(CC(C)NCCc3cccc(Cl)c3)cc2)cc1)NCCc1ccc(C(F)(F)F)cc1 (stereo not given) | 56.4
2 | Cc1ccc(Nc2nc(N/N=C/c3cccc(O)c3)nc(Nc3ccc([N+](=O)[O-])cc3)n2)cc1C | 3.08
3 | CC(=O)c1ccc2cc(C(=O)NC3CCC(CCN4CCc5ccc(-c6noc(C)n6)cc5CC4)CC3)[nH]c2c1 (stereo not given) | -0.19
4 | COc1cc(O)c2c(=O)c(OC)c(-c3cccc(Cl)c3OC3O[C@H](CO)[C@@H](O)[C@H](O)[C@H]3O)oc2c1OC (stereo not given in full) | 5.21
5 | Oc1ccc(CCNc2nc(NCc3ccccc3-c3ccc(F)cc3)nc(N3CCNCC3)n2)cc1 | -6.17
6 | Cc1cc(N[C@@H](Cc2ccccc2)C(=O)NCCOc2ccccc2)nc(NCc2ccccc2C)n1 | 7.28
7 | COc1c(C)[nH]c(C)c(-c2ccc(Oc3cccc(C(F)(F)F)c3)cc2)c1=O | 10.2
8 | CSc1ccc(CN2CCC(NC(=O)c3ccc(-c4cccc(C(F)(F)F)c4)s3)CC2)cc1 | 3.18
9 | O=c1cc(NCCCNC2CCOc3c(Cl)cc(Cl)cc32)[nH]c2ccccc12 (stereo not given) | 1.09
10 | CC(C)(C)c1ccc(CNC(=O)COc2ccc(-c3nnc(-c4cccc([N+](=O)[O-])c4)o3)cc2[N+](=O)[O-])cc1 | -0.15
11 | O=C(O)CNCC(O)c1ccccc1 (stereo not given) | 0.32
12 | O=C(Nc1ccccc1)Nc1cccc(-c2ccc(-c3nc4cc(C(F)(F)F)ccc4[nH]3)cc2)c1 | 4.43
13 | CC(C)(NCc1ccc(OC(F)(F)F)cc1)c1nc(-c2ccc(Cl)c(O)c2)c(-c2ccncc2)[nH]1 | -0.58
14 | Cn1ncc2ccc(Nc3nccc(-c4ccc5c(c4)c(N)nn5C)n3)cc21 | 93.3
15 | COc1ccc2ncc(C#N)c(CCN3CCC(NCc4cnc5c(c4)OCCO5)CC3)c2n1 | 11.4
16 | Cc1cccc2nc(-c3ccc(-c4cccc(CN5CC(C)OC(C)C5)c4)s3)[nH]c12 (stereo not given) | 7.69
17 | CC(=NNc1nc2ccccc2s1)c1ccccn1 | 7.41
18 | FC(F)(F)c1ccc2[nH]c(-c3ccc(-c4ccc(CNCc5ccccc5)cc4)cc3)nc2c1 | 8.83
19 | CN1CCN(CCCN(Cc2csc(-c3ccc(CNCc4ccccc4)cc3)n2)S(=O)(=O)c2ccccc2)CC1 | 12.2
20 | COc1ccc(C2=C(Nc3ccc4oc5ccccc5c4c3)c3ccccc3C2=O)cc1 | 0.72

Row | Structure (SMILES) | inhibition [%]
21 | Cc1ccc2nc(C)cc(N/N=C/c3cccc([N+](=O)[O-])c3)c2c1 | 4.41
22 | O=C(c1ccc(Cl)cc1Cl)N1CCCC(C(F)(F)F)C1 (stereo not given) | 8.69
23 | CCCCc1ccc(-c2nc(NC(=O)Nc3[nH]c(-c4ccccc4)nc3C(=O)OCC)c(C(=O)OCC)[nH]2)cc1 | 3.65
24 | COc1ccc2nc3cc(Cl)ccc3c(Nc3ccc(Sc4ccc(Nc5c6ccc(Cl)cc6nc6ccc(OC)cc56)cc4)cc3)c2c1 | 3.47
25 | O=C(CN1C(=O)CC1S(=O)(=O)Cc1ccco1)NCCCCCCc1ccc(F)cc1 (stereo not given) | -0.99
26 | Cc1ccc2nc(N/C(N)=N/C(=O)NC3CCCCC3)nc(C)c2c1 | 3.24
27 | COc1ccc(-c2ccc(NC(=O)c3ccc(F)cc3)cc2)cc1CN1CCCN(C)CC1 | 6.26
28 | Cc1cc(NC(=O)Nc2ccc(Cl)cc2F)c2ccccc2n1 | 3.45
29 | CN1CCN(CCCN(Cc2cccc(-c3cccc(CNC4CCCC4)c3)c2)C(=O)CCC2CCCC2)CC1 | -0.12
30 | Cc1cccc2nc(-c3cccc(-c4ccc(CNCCCN5CCCC5=O)cc4)c3)[nH]c12 | 9.26
31 | Cc1cc2c(cc1C(F)(F)F)N(C(=O)Nc1ccc(C(=O)NC3CCN(Cc4ccccc4)C3)cc1)CC2 (stereo not given) | 4.56
32 | O=C(/C=C/c1ccc(Cl)c(Cl)c1)NCCCCCCN1CCCN(C(=O)Nc2ccc(Cl)c(C(F)(F)F)c2)CC1 | -1.95
33 | Cc1ccc(NC(=O)c2ccc(N3CCC(c4ccccc4C)CC3)nc2)cc1 | 11.9
34 | COc1cc(OC)cc(-c2nn(-c3ccc([N+](=O)[O-])cc3Cl)c(=S)n2Cc2ccco2)c1 | -1.56
35 | COc1cccc(CN2CCN(C(c3ccccc3)c3ccccc3)CC2)c1O | 6.87
36 | COc1ccc(Oc2cnc(N)nc2N)c(C(C)C)c1 | 4.31
37 | COc1ccccc1CCC(C)(C)NC(=O)CC(CCc1ccccc1)Nc1ccc(C#N)c2ccccc12 (stereo not given) | -0.97
38 | CC(=O)N(C)c1cccc(C(=O)Nc2cccc(-c3cccc(-c4nc5cccc(C)c5[nH]4)c3)c2)c1 | 13.3
39 | CCOc1ccc2c(=NN=Cc3ccccn3)cc(C)[nH]c2c1 | 9.68
40 | O=S(=O)(NCCN1CCCC1)c1cccc(-c2cccc(CNCc3ccc(F)cc3)c2)c1 | 0.2

Each compound was assayed against Hexose transporter 1 (Plasmodium falciparum) (UniProt O97467) (assay: ST_JUDE_LEISH: Cytotoxicity at 2uM final concentration against transgenic Leishmania Mexicana promastigotes LmPfHT that are glucose transport deficient and complemented with the Plasmodium falciparum hexose transporter. Activity is measured by DNA content using SYBR green in vitro).
Type: functional

Row | Structure (SMILES) | inhibition [%]
41 | CC(Cc1ccc(C(=O)Nc2ccc(CC(C)NCCc3cccc(Cl)c3)cc2)cc1)NCCc1ccc(C(F)(F)F)cc1 (stereo not given) | 37.1
42 | Cc1ccc(Nc2nc(N/N=C/c3cccc(O)c3)nc(Nc3ccc([N+](=O)[O-])cc3)n2)cc1C | 3.36
43 | CC(=O)c1ccc2cc(C(=O)NC3CCC(CCN4CCc5ccc(-c6noc(C)n6)cc5CC4)CC3)[nH]c2c1 (stereo not given) | -0.01
44 | COc1cc(O)c2c(=O)c(OC)c(-c3cccc(Cl)c3OC3O[C@H](CO)[C@@H](O)[C@H](O)[C@H]3O)oc2c1OC (stereo not given in full) | 4.48
45 | Oc1ccc(CCNc2nc(NCc3ccccc3-c3ccc(F)cc3)nc(N3CCNCC3)n2)cc1 | 3.48
46 | Cc1cc(N[C@@H](Cc2ccccc2)C(=O)NCCOc2ccccc2)nc(NCc2ccccc2C)n1 | 7.01
47 | COc1c(C)[nH]c(C)c(-c2ccc(Oc3cccc(C(F)(F)F)c3)cc2)c1=O | 10.6
48 | CSc1ccc(CN2CCC(NC(=O)c3ccc(-c4cccc(C(F)(F)F)c4)s3)CC2)cc1 | 0.48
49 | O=c1cc(NCCCNC2CCOc3c(Cl)cc(Cl)cc32)[nH]c2ccccc12 (stereo not given) | 2.42
50 | CC(C)(C)c1ccc(CNC(=O)COc2ccc(-c3nnc(-c4cccc([N+](=O)[O-])c4)o3)cc2[N+](=O)[O-])cc1 | -0.74
51 | O=C(O)CNCC(O)c1ccccc1 (stereo not given) | -0.04
52 | O=C(Nc1ccccc1)Nc1cccc(-c2ccc(-c3nc4cc(C(F)(F)F)ccc4[nH]3)cc2)c1 | 4.53
53 | CC(C)(NCc1ccc(OC(F)(F)F)cc1)c1nc(-c2ccc(Cl)c(O)c2)c(-c2ccncc2)[nH]1 | -0.36
54 | Cn1ncc2ccc(Nc3nccc(-c4ccc5c(c4)c(N)nn5C)n3)cc21 | 97.5
55 | COc1ccc2ncc(C#N)c(CCN3CCC(NCc4cnc5c(c4)OCCO5)CC3)c2n1 | 15.9
56 | Cc1cccc2nc(-c3ccc(-c4cccc(CN5CC(C)OC(C)C5)c4)s3)[nH]c12 (stereo not given) | 6.31
57 | CC(=NNc1nc2ccccc2s1)c1ccccn1 | 17.9
58 | FC(F)(F)c1ccc2[nH]c(-c3ccc(-c4ccc(CNCc5ccccc5)cc4)cc3)nc2c1 | 6.65
59 | CN1CCN(CCCN(Cc2csc(-c3ccc(CNCc4ccccc4)cc3)n2)S(=O)(=O)c2ccccc2)CC1 | 15.3
60 | COc1ccc(C2=C(Nc3ccc4oc5ccccc5c4c3)c3ccccc3C2=O)cc1 | -0.17

Row | Structure (SMILES) | inhibition [%]
61 | Cc1ccc2nc(C)cc(N/N=C/c3cccc([N+](=O)[O-])c3)c2c1 | 4.99
62 | O=C(c1ccc(Cl)cc1Cl)N1CCCC(C(F)(F)F)C1 (stereo not given) | 11.4
63 | CCCCc1ccc(-c2nc(NC(=O)Nc3[nH]c(-c4ccccc4)nc3C(=O)OCC)c(C(=O)OCC)[nH]2)cc1 | 0.82
64 | COc1ccc2nc3cc(Cl)ccc3c(Nc3ccc(Sc4ccc(Nc5c6ccc(Cl)cc6nc6ccc(OC)cc56)cc4)cc3)c2c1 | 4.48
65 | O=C(CN1C(=O)CC1S(=O)(=O)Cc1ccco1)NCCCCCCc1ccc(F)cc1 (stereo not given) | 1.25
66 | Cc1ccc2nc(N/C(N)=N/C(=O)NC3CCCCC3)nc(C)c2c1 | 4.89
67 | COc1ccc(-c2ccc(NC(=O)c3ccc(F)cc3)cc2)cc1CN1CCCN(C)CC1 | 3.81
68 | Cc1cc(NC(=O)Nc2ccc(Cl)cc2F)c2ccccc2n1 | 4.56
69 | CN1CCN(CCCN(Cc2cccc(-c3cccc(CNC4CCCC4)c3)c2)C(=O)CCC2CCCC2)CC1 | -0.45
70 | Cc1cccc2nc(-c3cccc(-c4ccc(CNCCCN5CCCC5=O)cc4)c3)[nH]c12 | 6.82
71 | Cc1cc2c(cc1C(F)(F)F)N(C(=O)Nc1ccc(C(=O)NC3CCN(Cc4ccccc4)C3)cc1)CC2 (stereo not given) | 4.45
72 | O=C(/C=C/c1ccc(Cl)c(Cl)c1)NCCCCCCN1CCCN(C(=O)Nc2ccc(Cl)c(C(F)(F)F)c2)CC1 | 0.9
73 | Cc1ccc(NC(=O)c2ccc(N3CCC(c4ccccc4C)CC3)nc2)cc1 | 9.58
74 | COc1cc(OC)cc(-c2nn(-c3ccc([N+](=O)[O-])cc3Cl)c(=S)n2Cc2ccco2)c1 | -0.65
75 | COc1cccc(CN2CCN(C(c3ccccc3)c3ccccc3)CC2)c1O | 6.03
76 | COc1ccc(Oc2cnc(N)nc2N)c(C(C)C)c1 | 5.88
77 | COc1ccccc1CCC(C)(C)NC(=O)CC(CCc1ccccc1)Nc1ccc(C#N)c2ccccc12 (stereo not given) | -0.79
78 | CC(=O)N(C)c1cccc(C(=O)Nc2cccc(-c3cccc(-c4nc5cccc(C)c5[nH]4)c3)c2)c1 | 3.96
79 | CCOc1ccc2c(=NN=Cc3ccccn3)cc(C)[nH]c2c1 | 7.32
80 | O=S(=O)(NCCN1CCCC1)c1cccc(-c2cccc(CNCc3ccc(F)cc3)c2)c1 | 2.85
